An excerpt weighted towards active compounds, which were near 7.2% of everything screened.
VLA-4 inh = inhibition in human VLA-4 binding assay, primary screen, VLA-4 allosteric modulator project, MLPCN library, flow cytometry, VLA-4 expressing cells. inhibition, % (about 7 µM as worked out from the volumes in the protocol). Integrin alpha-4 (Homo sapiens), P13612. AID 2557, 2010. ligand binding flow cytometry. 330,000 tested, 0.2% active; in the data active = inhibition above about 50%
Efflux pump mplx = inhibitors of Candida efflux pumps in yeast, primary screen, S. cerevisiae, Nile Red, multiplex; S. cerevisiae Candida pump triplex; inhibition, % at 10 µM; 330,000 tested, 0.44% active; AID 485275, 2010;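 active = plate passing quality check with inhibition over a set limit, or well fluorescence over plate mean plus 4 SD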;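 note: Nile Red retained in pooled yeast measured as flow cytometry median fluorescence; higher means more Nile Red kept so more efflux inhibition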
AHR act = AHR activators, primary screen, cell-based, luminescence, luciferase reporter, human; Aryl hydrocarbon receptor (Homo sapiens), P35869; 320,000 tested, 2.5% active; AHR-responsive luciferase reporter cells; activation, % at 5 µM; in the data active = activation above about 47%
Target sequence (P35869 whole entry, looked up): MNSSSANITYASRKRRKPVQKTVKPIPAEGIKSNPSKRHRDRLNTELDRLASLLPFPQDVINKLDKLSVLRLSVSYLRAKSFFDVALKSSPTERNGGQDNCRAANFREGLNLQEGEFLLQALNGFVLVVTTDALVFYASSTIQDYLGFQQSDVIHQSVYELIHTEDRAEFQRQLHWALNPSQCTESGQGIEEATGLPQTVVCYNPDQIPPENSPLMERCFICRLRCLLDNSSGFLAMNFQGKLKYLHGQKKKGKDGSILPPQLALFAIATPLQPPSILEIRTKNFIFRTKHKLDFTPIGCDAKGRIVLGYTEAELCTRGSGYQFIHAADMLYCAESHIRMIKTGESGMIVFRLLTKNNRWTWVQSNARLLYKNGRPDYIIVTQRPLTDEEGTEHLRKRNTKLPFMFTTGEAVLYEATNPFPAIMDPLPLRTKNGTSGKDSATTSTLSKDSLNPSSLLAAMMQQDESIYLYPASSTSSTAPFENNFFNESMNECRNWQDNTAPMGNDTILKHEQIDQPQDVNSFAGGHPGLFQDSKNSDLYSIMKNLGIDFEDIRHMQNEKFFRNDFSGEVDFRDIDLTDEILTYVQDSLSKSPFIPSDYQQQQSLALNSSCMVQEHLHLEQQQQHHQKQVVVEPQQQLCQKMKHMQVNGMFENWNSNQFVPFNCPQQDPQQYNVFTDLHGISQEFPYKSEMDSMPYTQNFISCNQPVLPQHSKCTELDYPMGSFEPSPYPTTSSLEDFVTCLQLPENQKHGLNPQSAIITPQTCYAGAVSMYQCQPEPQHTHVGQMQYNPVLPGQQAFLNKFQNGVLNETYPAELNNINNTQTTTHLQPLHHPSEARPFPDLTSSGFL
Mot1-301 SUMO = yeast Mot1-301 growth rescue at high temperature, primary screen, SUMOylation pathway inhibitor project, S. cerevisiae, ATP luminescence, 38.5C. 320,000 tested, 1% active. S. cerevisiae Mot1-301 growth rescue; percent above DMSO median, 100 means doubled. AID 2716, 2010. growth rescue, % at 18.8 µM;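 active = every valid replicate shows activation above 250% relative to neutral control wells; inactive = the rest, any valid replicate at or below 250%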
ALR inh = inhibitors of human ALR sulfhydryl oxidase, primary screen, biochemical, H2O2 detection, HRP-luminol luminescence, single point; purified ALR, DTT oxidation; inhibition, % (concentration not given with the values); 290,000 tested, 3.8% active;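 active = mean replicate inhibition above about 79%, with every replicate also reaching it, limit read from the data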
A1 inh = caspase 3/7 activation in MEF A1-2A-BIM cells, primary screen, A1 inhibitor project, cell-based, luminescence, HTS | caspase activation, % (concentration not given with the values) | Caspase-Glo 3/7 luminescence, 3 h; percent of clofoctol response, vehicle zero | 330,000 tested, 0.066% active | AID 2462, 2010;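 active = over half of replicate activation scores above 10%, or exactly half above 10 with the replicate mean above 10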
Mot1 SUMO dose = growth restoration of Mot1-301 yeast on galactose, dose response, SUMO pathway inhibitor project, whole organism, S. cerevisiae, ATP luminescence, cherry-picked samples. growth activity, percent, % at 42 µM. S. cerevisiae Mot1-301 galactose growth, 24 h; -100 = growth of slx-deleted rescue strain. 2,300 tested, under 10 active. shares compounds with Mot1-301 SUMO. AID 493004, 2010;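 active = Signal drops as the depositor expects, and the fitted half-maximal dose is no more than ten times the top valid tested dose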;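 note: more negative values mean stronger growth rescue toward the control strain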
Of the large screens only hits and unclear results are named; the others gave an inactive call (follow-up assays come after a bar, where shown).

CCOC(=O)c1cnc2ccc(Cl)cc2c1N1CCN(C)CC1	Mot1-301 SUMO 616.0 | Mot1 SUMO dose inactive
CC(=O)Oc1cccc(N2C(=O)c3ccc(C(=O)Nc4c[nH]c(=O)[nH]c4=O)cc3C2=O)c1	Mot1-301 SUMO 554 | Mot1 SUMO dose inactive
CC1CC1C(=O)N(C)CC(=O)Nc1ccccc1Br (stereo not given)	none
CC(CN1CCCCCC1)C(=O)NN (stereo not given)	Mot1-301 SUMO 674 (no result: ALR inh) | Mot1 SUMO dose inactive
CSc1ccccc1NC(=O)COc1nsnc1N1CCOCC1	Mot1-301 SUMO 413 | Mot1 SUMO dose inactive
Cc1cc(C)c(S(=O)(=O)c2cccc(C)c2C)c(=O)[nH]1	Mot1-301 SUMO 414.6 (no result: ALR inh) | Mot1 SUMO dose inactive
C#CCn1c(=NC(=O)CN2C(=O)CCC2=O)sc2cccc(OC)c21	Mot1-301 SUMO active (no result: ALR inh) | Mot1 SUMO dose inactive
Cc1ccc(-c2[nH]ncc2CNCCc2cnn(-c3ccccc3)c2)cc1C	Mot1-301 SUMO 923 (no result: ALR inh) | Mot1 SUMO dose inactive
CC1(C)NC(=O)N(CC(=O)O)C1=O	Mot1-301 SUMO 574 | Mot1 SUMO dose inactive
CCCN(CCC)C(=O)CSc1ncccc1C(=O)O	Mot1-301 SUMO 399 | Mot1 SUMO dose inactive
CCOC(=O)c1sc2ncn(C(CC)C(=O)OCC)c(=O)c2c1C (stereo not given)	Mot1-301 SUMO 592 | Mot1 SUMO dose inactive
Cc1cccc(C(=O)NC(C)c2ccc(-n3ccnc3)cc2)c1C (stereo not given)	none
O=C(/C=C/c1ccc(F)cc1)NCC1(c2ccccc2)CCOCC1	Mot1-301 SUMO 541.7 | Mot1 SUMO dose inactive
O=C(NCc1cccnc1)Nc1ccccc1	Mot1-301 SUMO 564 | Mot1 SUMO dose inactive
Cc1ccnc(NC(=O)CNC(=O)c2ccc(Br)o2)c1	Mot1-301 SUMO 493 | Mot1 SUMO dose inactive
Cc1nc2ccc(NC(=O)c3ccc(S(=O)(=O)N4CCOCC4)cc3)cc2s1	Mot1-301 SUMO active | Mot1 SUMO dose inactive
NC(=O)CC(NC(=O)Cc1cccc2ccccc12)c1ccc(NCCCN2CCCC2=O)c([N+](=O)[O-])c1 (stereo not given)	Mot1-301 SUMO active | Mot1 SUMO dose inactive
O=C(Nc1ccc(Cl)cc1)c1ccc2c(c1)OCO2	none
Cc1ccc(CNC(=O)CN(c2ccc(C(C)C)cc2)S(=O)(=O)c2c(C)noc2C)cc1	none
O=C(Nc1ccc(F)cc1)C1CC(=O)N(Cc2ccco2)C1 (stereo not given)	none
COc1ccccc1N(C)S(=O)(=O)c1ccc(C)c(C(=O)NC(C)c2ccccn2)c1 (stereo not given)	none (no result: ALR inh)
CCNc1ccc(S(=O)(=O)N(C)C)cc1NCC(=O)Nc1ccccc1Br	Mot1-301 SUMO 986.6 | Mot1 SUMO dose inactive
CCCCn1c(N)c(N(CCOC)C(=O)c2cnccn2)c(=O)[nH]c1=O	Mot1-301 SUMO 765.4 | Mot1 SUMO dose inactive
Clc1cc(Br)ccc1OCCOCCN1CCOCC1	Mot1-301 SUMO 504.0 | Mot1 SUMO dose inactive
O=C1NC(=O)C(c2ccccc2)(c2ccc(O)cc2)N1 (stereo not given)	none (no result: ALR inh)
O=C(Nc1cccc(C(=O)Nc2ccc(F)cc2F)c1)c1ccccc1	Mot1-301 SUMO active | Mot1 SUMO dose inactive
COc1cccc(CN(C)C(=O)C2CCC(=O)N(Cc3cccc(F)c3)C2)c1 (stereo not given)	Mot1-301 SUMO 722 | Mot1 SUMO dose inactive
CCOC(=O)C1=C(C)NC(=S)NC1c1ccc(OCC(=O)N2CCCCCC2)cc1 (stereo not given)	none (no result: ALR inh)
CCOC(=O)c1cc2c(ccn2-c2ccc(F)cc2)n1CC(=O)N1CCN(C(=O)c2ccco2)CC1	Mot1-301 SUMO 377.6 | Mot1 SUMO dose inactive
CC(C)CCNC(=O)CN(Cc1ccccc1Cl)C(=O)CCC(=O)Nc1ccccn1	none
CCCCC(CC)CNC(=O)C1CCCN(S(=O)(=O)c2cnc[nH]2)C1 (stereo not given)	none
CN(C)S(=O)(=O)c1ccc(C(=O)/C=C/c2cccnc2)cc1	Mot1-301 SUMO 644 | Mot1 SUMO dose inactive
c1ccc(CNc2ncnc3sc4c(c23)CCC4)nc1	Mot1-301 SUMO 817.8 | Mot1 SUMO dose inactive
COc1ccc(C(=O)C(CN2CCOCC2)c2ccccc2)cc1 (stereo not given)	none
Cc1ccc(Cl)cc1N1CCN(Cc2nc3ccsc3c(=O)[nH]2)CC1	none
CCCOC(=O)c1c(NC(=O)/C=C/c2cnn(C)c2C)sc(C(=O)OC)c1C	Mot1-301 SUMO active | Mot1 SUMO dose inactive
COCCCNC(=O)c1cc2cc([N+](=O)[O-])cc(OC)c2oc1=O	Mot1-301 SUMO 406 | Mot1 SUMO dose inactive
CCOc1ccc(N(C(C)C(=O)NC(C)CC)S(C)(=O)=O)cc1 (stereo not given)	Mot1-301 SUMO 397.3 | Mot1 SUMO dose inactive
COc1ccc2nc(NC(=O)c3cccc(S(=O)(=O)N4CCOCC4)c3)sc2c1	none
CCN(CC)CCCNC(=O)Cn1cnc2sc(C)c(S(=O)(=O)N3CCC(C)CC3)c2c1=O	none
Cn1c(=O)c2c(SCC(=O)N3CCOCC3)nc(-c3ccccc3F)nc2n(C)c1=O	none
CC1(C)NC(=O)N(CN2C(=O)NC(C)(C)C2=O)C1=O	none
COc1ccc(-n2ncc3c2CC(C)(C)CC3NC(=O)CCN2CCCCC2=O)cc1 (stereo not given)	none
CCOC(=O)N1CCC(NS(=O)(=O)c2ccc(C)c(Cl)c2)CC1	Mot1-301 SUMO 559.3 | Mot1 SUMO dose inactive
COc1ccccc1Nc1nc(NCC2CCCO2)c2ccccc2n1 (stereo not given)	none
Cc1[nH]c(C)c(S(=O)(=O)NCC(C)c2ccccc2)c1C(=O)N1CCCCC1 (stereo not given)	Mot1-301 SUMO 496.6 | Mot1 SUMO dose inactive
CCOc1ccc(NC(=O)COC(=O)Cc2ccsc2)cc1	none
COc1ccc2nc(NC(=O)c3cc(S(=O)(=O)N4CCOCC4)ccc3C)sc2c1	Mot1-301 SUMO 529 | Mot1 SUMO dose inactive
CSc1ccc(-c2nc(CN(C)C3CCOC3)c(C)o2)cc1 (stereo not given)	none
O=C(O)Cc1sc(Nc2ccccc2)nc1-c1cccs1	Mot1-301 SUMO 415 | Mot1 SUMO dose inactive
Cc1cc(=O)[nH]c(NN=C2CCC(C(C)(C)C)CC2)n1 (stereo not given)	none
COc1ccccc1CNc1nc(SC)ncc1CO	Mot1-301 SUMO 473.7 | Mot1 SUMO dose inactive
Cc1ccc(C)c(C(=O)CSc2nc(N)cc(=O)[nH]2)c1	none
